The list is not random: actives were taken first. Their share in the collection is about 7.9%.
MCF10A rereplic: A quantitative high throughput screen for small molecules that induce DNA re-replication in MCF 10a normal breast cells. 2.9% of 350,000 active. MCF 10A DNA re-replication, Hoechst nuclear intensity, 48 h. Potency, µM (titrated, usually from 46.1 µM), for inactives: top-dose activity, positive = re-replication, actives largely listed as activators; note: % of control where 0% means no effect; nearly all actives have a fitted effect of over 50% in size
SW480 rereplic: A quantitative high throughput screen for small molecules that induce DNA re-replication in SW480 colon adenocarcinoma cells; SW480 DNA re-replication, Hoechst DNA content imaging, 48 h; Potency, µM (doses to about 46.1 µM), without a hit: at the highest dose re-replication activation, hits mostly activators; 1.8% of 340,000 active; note: % of control where 0% means no effect; nearly all actives have a fitted effect of over 55% in size
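First, 250 cells per well were seeded. Next, compound or vehicle (23 nL) was pinned in, plates sat 48 hr at 37 C. Finally Hoechst was added for 40 min before fluorescence scanning.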
KB-3-1 cytotox: qHTS assay for MDR1-selective chemotherapeutics: Primary screen using the parental adenocarcinoma cell KB-3-1. Potency, µM (highest dose often 46.1 µM), hits mostly cytotoxic. KB-3-1 viability, CellTiter-Glo ATP luminescence, 72 h. 1.4% of 400,000 active; note: % is set by controls: 0 for no effect and ±100 for the full control effect; nearly all actives have a fitted effect of over 60% in size
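Using CellTiter-Glo luminescence, growth of non-resistant KB-3-1 adenocarcinoma cells is assessed 72 h after pin-tool compound addition at 37 °C. Normalized responses across the concentration series yield fitted curves.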
KB-V1 cytotox: qHTS assay for MDR1-selective chemotherapeutics: Primary screen using the drug-selected MDR subline cells KB-V1; Potency, µM (top dose mostly 46.1 µM), actives largely listed as cytotoxic; 3.4% of 400,000 active; KB-V1 MDR cells viability, CellTiter-Glo, 72 h; AID 1347076, 2019; note: % is set by controls: 0 for no effect and ±100 for the full control effect; nearly all actives have a fitted effect of over 60% in size
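KB-V1 cells (P-gp-expressing MDR subline of KB-3-1) in phenol-red-free DMEM with 10% FBS were exposed to library compounds over a concentration series for 72 h at 37 degrees C. Viability read by CellTiter-Glo luminescence; concentration-effect curves fitted after normalization.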
HT1080 IDH1KD tx: qHTS for induction of synthetic lethality in tumor cells producing 2HG: qHTS for the HT-1080-IDH1KD cell line; HT-1080 IDH1 knockdown viability, ATP luminescence, 48 h; Potency, µM (doses to about 46.1 µM), for the others: at the top dose activity, negative = toxicity, usual class: cytotoxic; 2% of 360,000 active; AID 686971, 2013;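 note: 0% = DMSO wells and -100% = cell-free medium wells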
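Cytotoxicity counter-line: IDH1KD HT-1080, 48 h, CellTiter-Glo. Curves classed by r2, magnitude and activity.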
HT1080-NT tox: qHTS for induction of synthetic lethality in tumor cells producing 2HG: qHTS for the HT-1080-NT fibrosarcoma cell line; HT-1080-NT fibrosarcoma viability, CellTiter-Glo ATP luminescence, 48 h; Potency, µM (top dose mostly 46.1 µM), for inactives: top-dose activity, negative = less viability, hits mostly cytotoxic; 1.6% of 360,000 active; AID 686970, 2013;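 note: NT is the 2HG producing partner of a matched IDH1 knockdown line; 0% = DMSO-treated cells and -100% = media-only wells without cells; nearly all actives have a fitted effect of over 55% in size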
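Fibrosarcoma NT cells, 750 per well in 5% FBS RPMI, were exposed to compound for 48 hours. Viability: CellTiter-Glo luminescence.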
An asterisk follows results filed as active. Calls come from the whole dose curve; as a rule, active = well fitted curve in the direction sought with a large enough effect; inconclusive = small, poorly fitted or top-dose-only effect, or another doubt; inactive = no such curve, though single readings can be large; an effect the other way counts as inactive or inconclusive. Potency is the fitted concentration of half-maximal effect.

COc1ccc(CN2CCN(Cc3ccccc3)CC2)c(OC)c1 was read as MCF10A rereplic inconclusive, SW480 rereplic 17%, KB-3-1 cytotox inactive, KB-V1 cytotox 23µM*, HT1080 IDH1KD tx -23% and HT1080-NT tox -15%.
Screening C[C@]12CC[C@H]3[C@@H](CCC4=CC(=O)CC[C@@]43C)[C@@H]1CC[C@@H]2O returned MCF10A rereplic 7%, SW480 rereplic -10%, KB-3-1 cytotox 10µM*, KB-V1 cytotox 3.7µM*, HT1080 IDH1KD tx -4% and HT1080-NT tox inconclusive.
`O=C(c1ccc(C(F)(F)F)cc1)C1CCCN(Cc2ccc(CO)o2)C1` (stereo unspecified) gave MCF10A rereplic 16%, SW480 rereplic 24%, KB-3-1 cytotox inactive, KB-V1 cytotox 18µM*, HT1080 IDH1KD tx 2% and HT1080-NT tox -3%.
Screening NP(=O)(Oc1ccccc1Cl)Oc1ccccc1Cl returned MCF10A rereplic 0.65µM*, SW480 rereplic -25%, KB-3-1 cytotox inactive, KB-V1 cytotox inconclusive, HT1080 IDH1KD tx -3% and HT1080-NT tox -3%.
C[N+](C)(C)CC1CCCc2ccccc2C1=O (stereo unspecified) was read as MCF10A rereplic 13µM*, SW480 rereplic 16%, KB-3-1 cytotox inconclusive, KB-V1 cytotox inactive, HT1080 IDH1KD tx 5.8µM* and HT1080-NT tox inconclusive.
`CCc1c(C(=O)NN2C(=O)C3C4CCC(O4)C3C2=O)csc1C` (stereo unspecified) gave MCF10A rereplic 2%, SW480 rereplic 2%, KB-3-1 cytotox inactive, KB-V1 cytotox inactive, HT1080 IDH1KD tx 14% and HT1080-NT tox 1%.
For COc1ccc(Cl)cc1NC(=O)CSc1ncnc2c1oc1ccccc12 the results were MCF10A rereplic 0%, SW480 rereplic -154%, KB-3-1 cytotox inactive, KB-V1 cytotox inactive, HT1080 IDH1KD tx 8% and HT1080-NT tox -1%.
Screening Cn1cc([N+](=O)[O-])c(C(=O)Nc2ccc3c(C(F)(F)F)cc(=O)oc3c2)n1 returned MCF10A rereplic inconclusive, SW480 rereplic 12µM*, KB-3-1 cytotox inconclusive, KB-V1 cytotox inactive, HT1080 IDH1KD tx inconclusive and HT1080-NT tox inconclusive.
CC12CCC(=O)C=C1C=CC1C2CCC2(C)C(O)CCC12 (stereo unspecified) was read as MCF10A rereplic -20%, SW480 rereplic 4%, KB-3-1 cytotox 8.2µM*, KB-V1 cytotox 2.1µM*, HT1080 IDH1KD tx -20% and HT1080-NT tox -4%.

Source: PubChem
